Bioassay records (PubChem)
FLuc inh: inhibitors of firefly luciferase; P08659; purified firefly luciferase, luminescence, 8 min; Potency, µM (titrated, usually from 57.1 µM), for the others: at the highest dose activity change, negative = inhibition, hits mostly inhibitors; actives 2.2% (n = 72,000); AID 411; note: nearly all actives have a fitted effect of over 40% in size
Target sequence (P08659 whole entry, looked up): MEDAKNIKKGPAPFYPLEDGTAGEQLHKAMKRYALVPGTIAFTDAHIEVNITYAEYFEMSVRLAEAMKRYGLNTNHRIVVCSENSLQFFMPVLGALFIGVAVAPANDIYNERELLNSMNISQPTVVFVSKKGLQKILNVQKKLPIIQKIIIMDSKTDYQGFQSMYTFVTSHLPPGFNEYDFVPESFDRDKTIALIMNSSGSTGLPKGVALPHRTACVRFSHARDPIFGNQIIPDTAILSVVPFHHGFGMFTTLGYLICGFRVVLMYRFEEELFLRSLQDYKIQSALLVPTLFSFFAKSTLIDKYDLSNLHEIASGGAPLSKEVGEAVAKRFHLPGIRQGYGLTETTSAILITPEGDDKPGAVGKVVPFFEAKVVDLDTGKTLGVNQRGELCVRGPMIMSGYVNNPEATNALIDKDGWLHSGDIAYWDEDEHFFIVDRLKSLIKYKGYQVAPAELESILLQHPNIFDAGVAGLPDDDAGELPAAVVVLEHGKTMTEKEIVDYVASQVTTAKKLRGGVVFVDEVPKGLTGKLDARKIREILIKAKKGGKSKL
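Titration-based qHTS; buffer 50 mM imidazole pH 7.2, 50 mM KCl, 7 mM MgCl2, 10 uM ATP, 0.01% Tween 20, 0.05% BSA; luciferase/luciferin detector mix added after compound; 8 min, ambient; luminescence.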
p53ts 32C tox: kills p53ts cells at the permissive temperature | Potency, µM (top dose mostly 46.1 µM), inactives show top-dose activity change, negative = cytotoxicity, most hits filed as cytotoxic | actives 0.93% (n = 130,000) | AID 924 | H1299-p53A138V at 32C, ATP luminescence viability, 24 h;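 note: 0% = DMSO and -100% = full killing by reference compound; nearly all actives have a fitted effect of over 55% in size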
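Cells: H1299 p53ts (A138V), 600/well, pre-incubated 16–30 h at 37C. Cpd up to 46 uM, 24 h, 32C. Readout: ATPlite luminescence, 20 min RT. Normalization: DMSO vs tamoxifen 100 uM. AC50 by Hill equation.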
p53ts 39C tox: kills p53ts cells at the nonpermissive temperature | H1299-p53A138V viability at 39C, ATP luminescence, 24 h | Potency, µM (series often up to 46.1 µM), for inactives: top-dose activity change, negative = cell killing, most hits filed as cytotoxic | actives 1.5% (n = 130,000) | AID 902; note: nearly all actives have a fitted effect of over 55% in size
An asterisk follows results filed as active; ? = inconclusive; . = no result shown; [ ] = another dose, or the depositor's remark. This is a sample that favours compounds with a hit; in the whole collection about 2.5% have one here. Calls come from the whole dose curve; as a rule, active = well fitted curve in the direction sought with a large enough effect; inconclusive = small, poorly fitted or top-dose-only effect, or another doubt; inactive = no such curve, though single readings can be large; an effect the other way counts as inactive or inconclusive. Unless noted, % is set by controls: 0 for no effect and ±100 for the full control effect; potency is the fitted concentration of half-maximal effect.

SMILES	FLuc inh	p53ts 32C tox	p53ts 39C tox
CC1CC1C(=O)OCC(=O)NCc1ccccc1Cl (stereo not drawn)	-1.4%	1.3%	-10.4%
COc1c2c(nc3ccccc13)O[C@@H]([C@@](C)(O)CO)C2	0.7%	8.8%	10.8%
CCCCS(=O)(=O)c1oc(-c2cccs2)nc1S(=O)(=O)c1ccc(F)cc1	.	20µM*	3.16µM*
CCCN(CCC)C(=O)CSc1nc2sc3c(c2c(=O)n1-c1ccccc1)CCN(C(C)=O)C3	.	26.6%	7.9%
O=C(NCc1cccc(Cl)c1)c1ccc(NC(=O)N2CC3CCCN3c3ccccc32)cc1 (stereo not drawn)	.	-1.8%	4.9%
COc1cccc(NC(=O)Cn2c(-c3nonc3N)nc3ccccc32)c1	.	-1.5%	-6.9%
CCCCNC(=O)c1cccc(-n2cnc3cccnc32)c1C	.	7.8%	-7.8%
Cc1cc(C)n(-c2ccc(C(=O)Nc3ccccn3)cc2)n1	12.6µM*	12.6µM*	10µM*
O=c1c(-c2cc(F)cc(F)c2)nc2cncnc2n1Cc1ccccc1	0.5%[11.4 µM]	-19.7%	-20.1%
COc1ccc(-c2cc(C(=O)NCCN3CCOCC3)c3ccccc3n2)cc1	?	9.9%	-21.9%
COc1ccc(S(=O)(=O)Nc2cccc(-c3ccc(N4CCCC4)nn3)c2)c(OC)c1	.	3.4%	-19.6%
COc1ncc2nc(-c3ccccc3)c(=O)n(-c3ccccc3)c2n1	0.1%[11.4 µM]	1.8%	-3.9%
Cc1ccc2nc3c(c(Nc4ccc(C)c(C)c4)c2c1)CCC3	.	?	10µM*
O=C(NC(=S)N(CCc1ccccc1)CCc1ccccc1)c1ccco1	.	-9.6%	11.2µM*
Nc1ccc(C(=O)OCc2nc3ccccc3[nH]2)cc1	-5.9%	-6.4%	-2.9%
CCC(=O)n1nc(-c2ccco2)nc1SCc1ccccc1	-9.7%	?	?
CC1(C)CCC[C@@]2(C)[C@@H]1CC[C@]1(C)OC(=O)C[C@@H]21	0.1%[11.4 µM]	.	.
c1ccc(-c2csc(-c3nc4ccccc4[nH]3)n2)cc1	.	7.94µM*	15.8µM*
C/C(CCN1CCCc2nc(C)c(C)cc21)=N\O[C@@H](C)c1cn([C@H](CO)Cc2ccccc2)nn1	-1.3%[11.4 µM]	7.5%[9.22 µM]	-1.0%[9.22 µM]
Cc1cc(NC(=O)Nc2ccc(N(C)C)cc2)c2cc(F)cc(F)c2n1	-4.2%	-6.3%	-18.4%
CN(C)c1ccc(C(=O)OCC(=O)c2cccs2)cc1	-24.5%	?	?
CC(C)=CCNc1ncnc2c1c(C#N)cn2[C@H]1O[C@@H](CO)[C@@H](O)[C@@H]1O	4.5%[11.4 µM]	8.5%[9.22 µM]	7.8%[9.22 µM]
COc1ccccc1CNC(=O)COCc1cc(-c2cccs2)on1	.	-0.9%	.
CNc1nc(-c2ccc(Cl)cc2)cs1	10µM*	-22.6%	-18.5%
CSc1nc(N)c2ncn([C@@H]3O[C@@H](COP(=O)(O)OP(=O)(O)O)[C@@H](O)[C@H]3O)c2n1	0.6%	-6.2%	6.0%
SMILES	FLuc inh	p53ts 32C tox	p53ts 39C tox
CC(=O)N1CCc2cc(Br)cc(S(=O)(=O)CCC(=O)N3CCN(c4ccc(F)cc4)CC3)c21	.	-1.9%	9.5%
CCCN(CCC)C(=O)Cn1c(=O)n(-c2ccc(OC)cc2)c(=O)c2ccc(C(=O)NCc3ccc(C)cc3)cc21	.	16.4%	7.4%
CCS(=O)(=O)c1ncc(Cl)c(C(=O)NCc2ccccc2)n1	.	?	12.6µM*
Clc1ccccc1-c1nccc(-n2ccnc2)n1	-1.1%[2.29 µM]	-1.6%	0.2%
Cc1ccc2cc3cc(C(=O)N4CCCCC4C)oc3nc2c1 (stereo not drawn)	12.6µM*	12.6µM*	?
Cc1ccc2scc(N3CCCCC3)c(=O)c2c1	.	12.6µM*	15.8µM*
CN1CCN(c2ncc3nc(CCc4ccccc4)c(=O)n(Cc4ccc(F)cc4)c3n2)CC1	-1.4%[11.4 µM]	-10.2%	-8.2%
Cc1ccc(OC(=O)CSc2nnc(-c3ccc4c(c3)OCO4)o2)cc1	.	0.1%	-7.3%
Cc1[nH]c2ccccc2c1C1(O)C(=O)N(Cc2ccccc2)c2ccc(Br)cc21 (stereo not drawn)	.	-20.4%	12.6µM*
COc1ccc(-n2nc3cc(C)c(NC(=O)c4cccnc4)cc3n2)cc1	2.51µM*	-11.6%	-16.1%
O=C(Cn1ncc2c3ccccc3n(Cc3ccccc3F)c2c1=O)NC1CCCCCC1	.	-10.9%	7.94µM*
CCn1c2ccccc2c2cc(NC(=O)N3CCOCC3)ccc21	-3.3%	4.9%	-7.1%
